Experimental data: article PMC7862700, “An all-to-all approach to the identification of sequence-specific readers for epigenetic DNA modifications on cytosine”

These sequences were tested against T1, SPDEF (Homo sapiens, UniProt O95238 1-335) (assay: DAPPL (digital affinity profiling via proximity ligation, sequencing); 10 mM Tris-HCl pH 7.5, 50 mM NaCl, 1 mM DTT, 4% glycerol, room temperature, 30 min; GST-TFs on glutathione beads, 16-mer random dsDNA library, 0.1% formaldehyde crosslink after washing; high values mean tight binding). Conditions: protein: recombinant; tags: N-terminal GST; dsDNA, one strand shown.
T1 sequence: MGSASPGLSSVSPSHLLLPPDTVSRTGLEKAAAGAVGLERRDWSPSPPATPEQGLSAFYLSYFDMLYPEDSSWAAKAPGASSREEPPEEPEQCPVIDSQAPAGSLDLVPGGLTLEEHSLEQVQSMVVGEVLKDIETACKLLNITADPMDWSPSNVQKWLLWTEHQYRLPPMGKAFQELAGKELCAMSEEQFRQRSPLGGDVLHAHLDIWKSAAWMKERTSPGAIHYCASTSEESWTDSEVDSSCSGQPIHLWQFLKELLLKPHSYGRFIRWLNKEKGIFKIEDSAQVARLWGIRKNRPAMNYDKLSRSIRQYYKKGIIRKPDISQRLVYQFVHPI
How it was run: (§1)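 Beads coated with glutathione captured GST-fused human transcription factors that had been expressed in yeast, and the factors were then given DNA barcodes and pooled with a tag-only sample. The pools were incubated with 200 nmole of a random double-stranded 16-mer DNA library in Tris/NaCl/DTT/glycerol buffer for 30 min at room temperature, washed, crosslinked with 0.1% formaldehyde and proximity-ligated with BsaI/T4 ligase at 37 °C for 1 h. PCR amplification and Illumina NextSeq500 sequencing came last. Binding signal is each hexamer's read frequency for a factor divided by its frequency for the tag-only sample.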
With TTAATC the binding signal was 1.26 fold enrichment (6-mer frequency, TF over GST control).
In the case of TGCTTG, the binding signal is reported as 1.11 fold enrichment (6-mer frequency, TF over GST control).
In the case of GTTACA, the binding signal is reported as 1.21 fold enrichment (6-mer frequency, TF over GST control).
In the case of AGTTTC, the binding signal is reported as 1.19 fold enrichment (6-mer frequency, TF over GST control).
CTCATA was tested, and the binding signal was 1.33 fold enrichment (6-mer frequency, TF over GST control).
GTTTTG was tested, and the binding signal was 1.24 fold enrichment (6-mer frequency, TF over GST control).
For CCCGGA, the binding signal was 3.97 fold enrichment (6-mer frequency, TF over GST control).
In the case of CCTCCG, the binding signal is reported as 1.36 fold enrichment (6-mer frequency, TF over GST control).
TCTGTT was tested, and the binding signal was 1.35 fold enrichment (6-mer frequency, TF over GST control).
ATACGG was tested, and the binding signal was 1.31 fold enrichment (6-mer frequency, TF over GST control).
In the case of TAACTC, the binding signal is reported as 1.23 fold enrichment (6-mer frequency, TF over GST control).
For AATGGG, the binding signal was 1.12 fold enrichment (6-mer frequency, TF over GST control).
GCCGAC was tested, and the binding signal was 1.12 fold enrichment (6-mer frequency, TF over GST control).
For TTTGTG, the binding signal was 1.23 fold enrichment (6-mer frequency, TF over GST control).
With ATGATT the binding signal was 1.15 fold enrichment (6-mer frequency, TF over GST control).
In the case of CTACCC, the binding signal is reported as 1.29 fold enrichment (6-mer frequency, TF over GST control).
For AGGAAG, the binding signal was 1.15 fold enrichment (6-mer frequency, TF over GST control).
For CACCGA, the binding signal was 1.04 fold enrichment (6-mer frequency, TF over GST control).
AAAAGG was tested, and the binding signal was 1.07 fold enrichment (6-mer frequency, TF over GST control).
With TCCCAA the binding signal was 1.18 fold enrichment (6-mer frequency, TF over GST control).

Each sequence was assayed against T2, ETV7 (Homo sapiens, UniProt Q9Y603 1-341) in the same assay as above. Conditions: protein: recombinant; tags: N-terminal GST; dsDNA, one strand shown.
T2 sequence: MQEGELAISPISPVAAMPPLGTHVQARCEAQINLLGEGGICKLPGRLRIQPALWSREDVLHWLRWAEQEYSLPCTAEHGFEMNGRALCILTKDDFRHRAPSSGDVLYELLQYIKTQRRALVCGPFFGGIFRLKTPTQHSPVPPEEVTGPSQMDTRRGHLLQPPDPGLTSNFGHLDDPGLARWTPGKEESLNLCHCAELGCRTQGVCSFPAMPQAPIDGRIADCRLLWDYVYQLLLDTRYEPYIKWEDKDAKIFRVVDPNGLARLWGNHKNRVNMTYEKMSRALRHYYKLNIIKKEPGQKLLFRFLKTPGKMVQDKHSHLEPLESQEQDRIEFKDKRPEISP
How it was run: as §1
For TCTTTT, the binding signal was 1.56 fold enrichment (6-mer frequency, TF over GST control).
For ACGAAC, the binding signal was 1.21 fold enrichment (6-mer frequency, TF over GST control).
In the case of CTGATC, the binding signal is reported as 1.35 fold enrichment (6-mer frequency, TF over GST control).
In the case of CGATAA, the binding signal is reported as 1.08 fold enrichment (6-mer frequency, TF over GST control).
GTTCCA was tested, and the binding signal was 1.12 fold enrichment (6-mer frequency, TF over GST control).
TCTGAC was tested, and the binding signal was 1.22 fold enrichment (6-mer frequency, TF over GST control).
With AAGCTC the binding signal was 1.08 fold enrichment (6-mer frequency, TF over GST control).
GTTATG was tested, and the binding signal was 1.12 fold enrichment (6-mer frequency, TF over GST control).
With TTTTTT the binding signal was 1.26 fold enrichment (6-mer frequency, TF over GST control).
With TTGAGC the binding signal was 1.1 fold enrichment (6-mer frequency, TF over GST control).
With CACCTT the binding signal was 1.12 fold enrichment (6-mer frequency, TF over GST control).
With CCTACA the binding signal was 1.15 fold enrichment (6-mer frequency, TF over GST control).
GAACTT was tested, and the binding signal was 1.62 fold enrichment (6-mer frequency, TF over GST control).
With CACACT the binding signal was 1.14 fold enrichment (6-mer frequency, TF over GST control).
With TCCCTT the binding signal was 1.57 fold enrichment (6-mer frequency, TF over GST control).
For AGTTCC, the binding signal was 1.94 fold enrichment (6-mer frequency, TF over GST control).
TCCCCG was tested, and the binding signal was 1.15 fold enrichment (6-mer frequency, TF over GST control).
For TCTCGC, the binding signal was 1.68 fold enrichment (6-mer frequency, TF over GST control).
In the case of TAATGA, the binding signal is reported as 1.18 fold enrichment (6-mer frequency, TF over GST control).
CCCACA was tested, and the binding signal was 1.05 fold enrichment (6-mer frequency, TF over GST control).
For TTAATC, the binding signal was 1.1 fold enrichment (6-mer frequency, TF over GST control).
In the case of TGCTTG, the binding signal is reported as 1.19 fold enrichment (6-mer frequency, TF over GST control).
For GTTACA, the binding signal was 1.12 fold enrichment (6-mer frequency, TF over GST control).
For AGTTTC, the binding signal was 1.29 fold enrichment (6-mer frequency, TF over GST control).
CTCATA was tested, and the binding signal was 1.32 fold enrichment (6-mer frequency, TF over GST control).
With GTTTTG the binding signal was 1.13 fold enrichment (6-mer frequency, TF over GST control).
CCCGGA was tested, and the binding signal was 2.48 fold enrichment (6-mer frequency, TF over GST control).
In the case of CCTCCG, the binding signal is reported as 1.2 fold enrichment (6-mer frequency, TF over GST control).
For TCTGTT, the binding signal was 1.46 fold enrichment (6-mer frequency, TF over GST control).
For ATACGG, the binding signal was 1 fold enrichment (6-mer frequency, TF over GST control).
In the case of TAACTC, the binding signal is reported as 1.22 fold enrichment (6-mer frequency, TF over GST control).
AATGGG was tested, and the binding signal was 1.2 fold enrichment (6-mer frequency, TF over GST control).
For GCCGAC, the binding signal was 1.12 fold enrichment (6-mer frequency, TF over GST control).
In the case of TTTGTG, the binding signal is reported as 1.2 fold enrichment (6-mer frequency, TF over GST control).
ATGATT was tested, and the binding signal was 1.17 fold enrichment (6-mer frequency, TF over GST control).
CTACCC was tested, and the binding signal was 1.23 fold enrichment (6-mer frequency, TF over GST control).
AGGAAG was tested, and the binding signal was 1.23 fold enrichment (6-mer frequency, TF over GST control).
CACCGA was tested, and the binding signal was 1.11 fold enrichment (6-mer frequency, TF over GST control).
With AAAAGG the binding signal was 1.16 fold enrichment (6-mer frequency, TF over GST control).
In the case of TCCCAA, the binding signal is reported as 1.11 fold enrichment (6-mer frequency, TF over GST control).

These sequences were tested against T3, ELF5 (Homo sapiens, UniProt Q9UKW6-2 1-255) in the same assay as above. Conditions: protein: recombinant; tags: N-terminal GST; dsDNA, one strand shown.
T3 sequence: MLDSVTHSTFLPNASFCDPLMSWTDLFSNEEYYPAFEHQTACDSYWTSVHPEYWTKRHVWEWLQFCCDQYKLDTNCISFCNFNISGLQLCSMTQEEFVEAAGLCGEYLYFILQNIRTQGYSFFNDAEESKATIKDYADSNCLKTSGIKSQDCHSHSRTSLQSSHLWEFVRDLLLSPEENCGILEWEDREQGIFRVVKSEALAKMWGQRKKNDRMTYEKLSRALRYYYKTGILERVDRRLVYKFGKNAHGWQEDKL
How it was run: as §1
TCTTTT was tested, and the binding signal was 1.43 fold enrichment (6-mer frequency, TF over GST control).
With ACGAAC the binding signal was 1.09 fold enrichment (6-mer frequency, TF over GST control).
CTGATC was tested, and the binding signal was 1.32 fold enrichment (6-mer frequency, TF over GST control).
With CGATAA the binding signal was 1.03 fold enrichment (6-mer frequency, TF over GST control).
In the case of GTTCCA, the binding signal is reported as 1.07 fold enrichment (6-mer frequency, TF over GST control).
In the case of TCTGAC, the binding signal is reported as 1.2 fold enrichment (6-mer frequency, TF over GST control).
In the case of AAGCTC, the binding signal is reported as 1.07 fold enrichment (6-mer frequency, TF over GST control).
In the case of GTTATG, the binding signal is reported as 1.06 fold enrichment (6-mer frequency, TF over GST control).
For TTTTTT, the binding signal was 1.14 fold enrichment (6-mer frequency, TF over GST control).
TTGAGC was tested, and the binding signal was 1 fold enrichment (6-mer frequency, TF over GST control).
In the case of CACCTT, the binding signal is reported as 1.21 fold enrichment (6-mer frequency, TF over GST control).
In the case of CCTACA, the binding signal is reported as 1.41 fold enrichment (6-mer frequency, TF over GST control).
GAACTT was tested, and the binding signal was 1.96 fold enrichment (6-mer frequency, TF over GST control).
With CACACT the binding signal was 1.18 fold enrichment (6-mer frequency, TF over GST control).
For TCCCTT, the binding signal was 1.72 fold enrichment (6-mer frequency, TF over GST control).
AGTTCC was tested, and the binding signal was 2.79 fold enrichment (6-mer frequency, TF over GST control).
TCCCCG was tested, and the binding signal was 1.24 fold enrichment (6-mer frequency, TF over GST control).
With TCTCGC the binding signal was 1.71 fold enrichment (6-mer frequency, TF over GST control).
TAATGA was tested, and the binding signal was 1.12 fold enrichment (6-mer frequency, TF over GST control).
With CCCACA the binding signal was 1.13 fold enrichment (6-mer frequency, TF over GST control).
With TTAATC the binding signal was 1.18 fold enrichment (6-mer frequency, TF over GST control).
For TGCTTG, the binding signal was 1.04 fold enrichment (6-mer frequency, TF over GST control).
In the case of GTTACA, the binding signal is reported as 1.14 fold enrichment (6-mer frequency, TF over GST control).
In the case of AGTTTC, the binding signal is reported as 1.65 fold enrichment (6-mer frequency, TF over GST control).
In the case of CTCATA, the binding signal is reported as 1.39 fold enrichment (6-mer frequency, TF over GST control).
For GTTTTG, the binding signal was 1.13 fold enrichment (6-mer frequency, TF over GST control).
CCCGGA was tested, and the binding signal was 3.77 fold enrichment (6-mer frequency, TF over GST control).
For CCTCCG, the binding signal was 1.35 fold enrichment (6-mer frequency, TF over GST control).
TCTGTT was tested, and the binding signal was 1.4 fold enrichment (6-mer frequency, TF over GST control).
With ATACGG the binding signal was 1.32 fold enrichment (6-mer frequency, TF over GST control).
With TAACTC the binding signal was 1.16 fold enrichment (6-mer frequency, TF over GST control).
AATGGG was tested, and the binding signal was 1.2 fold enrichment (6-mer frequency, TF over GST control).
For GCCGAC, the binding signal was 1.07 fold enrichment (6-mer frequency, TF over GST control).
With TTTGTG the binding signal was 1.18 fold enrichment (6-mer frequency, TF over GST control).
ATGATT was tested, and the binding signal was 1.14 fold enrichment (6-mer frequency, TF over GST control).
In the case of CTACCC, the binding signal is reported as 1.29 fold enrichment (6-mer frequency, TF over GST control).
AGGAAG was tested, and the binding signal was 2.03 fold enrichment (6-mer frequency, TF over GST control).
In the case of CACCGA, the binding signal is reported as 1.04 fold enrichment (6-mer frequency, TF over GST control).
For AAAAGG, the binding signal was 1.21 fold enrichment (6-mer frequency, TF over GST control).
In the case of TCCCAA, the binding signal is reported as 1.21 fold enrichment (6-mer frequency, TF over GST control).
